# This is part of a sample that, as a whole, favours compounds with a hit. Of some 83,000 tested, about 20% had one in any assay.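 Step 1: grow cells in 96-well plates. Step 2: add test compound at a single concentration. Step 3: incubate 48 h. Step 4: record percent growth.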 Values without a mark were called inactive. Activity calls are given as the source filed them. The calls were made as follows: active = growth percent below 10; inactive = the rest.
# Legend:
# Assay in all cases: NCI-60 one-dose screen, 48 h (100 = growth as untreated, 0 = no growth, -100 = all killed)
# Details in all cases: 10 µM unless noted
# [1] = system: T-47D breast
# [2] = system: BT-549 breast
# [3] = system: MDA-MB-435 melanoma
# [4] = system: SW-620 colon
# [5] = system: MCF7 breast
# [6] = system: HCT-116 colon
# [7] = system: HCC-2998 colon
# [8] = system: KM12 colon
Compound,growth [1],growth [2],growth [3],growth [4],growth [5],growth [6],growth [7],growth [8]
CCc1n(Cc2ccc3ccccc3n2)cc[n+]1Cc1ccc2ccccc2n1,-3.68% (active),13.4%,14%,38.5%,13.5%,35%,27.3%,12.2%
C=C1CC[C@@H]2C(C)(C)[C@@H](O)CC[C@@]2(C)[C@@H]1COc1ccc2ccc(=O)oc2c1,-12.4% (active),72.7%,81.5%,99.4%,50.2%,76.6%,92.3%,70%
COc1cc(/C=C/C(=O)c2ccc(-n3cc(CN4CCN(c5cc6c(cc5F)c(=O)c(C(=O)O)cn6C5CC5)CC4)nn3)cc2)ccc1O,75.3%,90.4%,74%,85.4%,37.6%,-53.4% (active),59.3%,29.9%
NC(=O)c1c(NC(=O)c2cccc(C(F)(F)F)c2)sc2c1CCC(=O)C2,-3.77% (active),-28.2% (active),-12.2% (active),-12.4% (active),5.02% (active),-28.2% (active),16.1%,0.496% (active)
C=Cc1cnc(Nc2ccc(OC)cc2)nc1NCCCNC(=O)C1CCC1,66.8%,26.4%,70.3%,47.5%,53.6%,21.5%,78.8%,39.1%
C=C(CNCCO)[C@@H]1CC[C@]2(CO)CC[C@]3(C)[C@H](CC[C@@H]4[C@@]5(C)CCC(N)C(C)(C)[C@@H]5CC[C@]43C)[C@@H]12 (stereo partly drawn),-47.7% (active),65%,-44% (active),7.71% (active),-29.9% (active),7.75% (active),-37.2% (active),25.2%
COc1ccc(-c2n[nH]c(=O)c3nc(NC(=S)Nc4ccc(Oc5ccccc5)cc4)sc23)cc1,81.9%,108%,97.3%,96.8%,96.8%,91.1%,105%,93.8%
O=[N+]([O-])c1ccc(-c2cn3nc(-c4c[nH]c5ccccc45)sc3n2)cc1,64.8%,99.5%,107%,99.9%,79.5%,90.8%,86.1%,83.2%
O=C1c2ccccc2C(=O)C1c1ccc(Br)cc1,108%,101%,97.9%,99.9%,87.7%,92.4%,98%,107%
Cc1cn(-c2cc(NC(=O)c3cncc(C#Cc4c(N)ncc5ccc(F)cc45)c3)cc(C(F)(F)F)c2)cn1,65.8%,86.4%,36.6%,33.3%,31.5%,19.4%,77.4%,14.1%
CCOC(=O)C(=Cc1ccc(-c2ccccc2)cc1)C(=O)OCC,27.8%,30.7%,38.3%,10.8%,16.9%,-10.1% (active),76.2%,36.6%
O=c1c2c3c(sc2n2c(-c4cc(-c5ccccc5)no4)nnc2n1Cc1ccccc1)CCCC3,53.3%,91.9%,106%,106%,97.1%,81.6%,101%,95.5%
Cc1cc(Nc2ccc(C(=O)N3CCCC3)cc2)nc(NCCCNc2ccnc3cc(Cl)ccc23)n1,77.8%,84.6%,79.6%,95.9%,51.6%,54.5%,80.9%,87.4%
Nc1c(C(=O)Nc2cccc(Cl)c2)sc2nc3c(cc12)CCCC3,80.8%,93.1%,34.4%,92.3%,71.6%,91.6%,91.4%,77.6%
COc1ccc(C(=O)/C=C/c2ccc(N3CCCCC3)cc2)cc1OC,76.6%,87.4%,103%,102%,90.4%,82.7%,107%,98.9%
C=C(C)[C@@H]1CC[C@]2(C(N)=O)CC[C@]3(C)[C@H](CC[C@@H]4[C@@]5(C)CC[C@H](OCCC#N)C(C)(C)[C@@H]5CC[C@]43C)[C@@H]12,72.3%,97.8%,89.1%,87%,86.7%,91%,110%,89.2%

Compound,growth [1],growth [2],growth [3],growth [4],growth [5],growth [6],growth [7],growth [8]
CCN1CCN(C(=O)[C@]23CC[C@@H](C)[C@H](C)[C@@H]2C2=CC[C@@H]4[C@@]5(C)C/C(=C/c6cccnc6)C(=O)C(C)(C)[C@@H]5CC[C@@]4(C)[C@]2(C)CC3)CC1,22%,41.2%,24%,13.3%,8.54% (active),10.3%,19.6%,18.2%
N#Cc1c(Nc2ccc(N3CCOCC3)cc2)nc(SCC(=O)c2ccc(Br)cc2)nc1-c1ccccc1,102%,115%,109%,109%,94.8%,87.9%,100%,103%
Cc1ccc(S(=O)(=O)c2nc(-c3ccccc3)oc2Sc2nc3ccccc3s2)cc1,62.7%,17.6%,54.7%,54.7%,58%,-1.16% (active),107%,97.2%
C[C@H](C(=O)N(CCc1ccc(Cl)c(Cl)c1)Cc1cncs1)[C@@H]1CC[C@H](C[C@H](C)n2cc(CN3CCC(c4ccc(Cl)cc4)CC3)nn2)O1,86.6%,95.1%,98.3%,97.5%,85.8%,92.5%,112%,105%
Cc1c2ccncc2c(C)c2c1c1cc(CO)ccc1n2C,-17.1% (active),10.7%,6.7% (active),1.67% (active),4.26% (active),-22.5% (active),15.5%,9.22% (active)
COc1cc(NC(=O)c2cncnc2Nc2ccc3c(ccn3Cc3ccccn3)c2)cc(OC)c1,45.3%,34.9%,-6.69% (active),23.6%,31.2%,18.2%,67.8%,33.7%
COc1ccccc1N(C(C)=O)C1=C(Cl)C(=O)c2ccccc2C1=O,-33.1% (active),-4.47% (active),-13.3% (active),-65.2% (active),11.8%,-29.1% (active),19.5%,-11.4% (active)
OCCNCCNC(Cc1ccc(Cl)cc1)c1ccccc1 (stereo not drawn),44.6%,79.7%,98.6%,107%,85.1%,75.7%,91.6%,90.4%
Cn1cc(-c2csc(-c3cn(CCCN4CCOCC4)c4ccccc34)n2)c2cccnc21,62.1%,88.7%,91.6%,94.6%,85.6%,84.4%,92.9%,85.4%
c1ccc2c(c1)CCCc1nnc3nc4ccccc4n3c1-2,31.7%,62.9%,61.9%,53.7%,45.6%,17%,42.4%,55.8%
Fc1cc(Nc2ccc3c(OCCCN4CCOCC4)cccc3n2)ccc1Cl,48.2%,57.9%,32%,-32.2% (active),14.2%,3.61% (active),-58.2% (active),-21.8% (active)
Nc1[nH]c(=S)nc2oc(-c3ccccc3)c(-c3ccccc3)c12,96.8%,106%,104%,106%,96.6%,101%,110%,98.9%
O=C(Cc1cccc(OC(F)(F)F)c1)Nc1ccc(CCCCc2nnc(NC(=O)Cc3ccccn3)s2)nn1,30.3%,48.7%,85.1%,100%,79.7%,40%,91%,69.4%
O=C(Cn1nnc2ccccc21)N/N=C/c1c[nH]c2ccccc12,37.1%,52.4%,-15.9% (active),25.3%,22%,26.9%,78.8%,22.6%
CCOC(=O)CC1CSC(Nc2ccccc2)=N1 (stereo not drawn),87.9%,114%,105%,108%,89.7%,107%,102%,99%
